Consider 14 compounds from PubChem BioAssay (NCI).

Some test systems named below: NCI-H23 lung; NCI-H226 lung; NCI-H322M lung; HOP-62 NSCLC; NCI-H460 lung; HOP-92 NSCLC; A549/ATCC NSCLC; 786-0 renal; COLO 205 colon.
Holding throughout (test): NCI-60 one-dose screen, 48 h (100 = growth as untreated, 0 = no growth, -100 = all killed)
Settings in all cases: 10 µM unless noted

Compounds without any hit were thinned out: in the full panel of roughly 83,000, 20% have a hit.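 Percent growth is the endpoint: 0 to 100 indicates growth inhibition (40 means 60% inhibition), 0 means no net growth, and negative values indicate cell death.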 A number with no mark means an inactive call. Activity calls are given as the source filed them. Rule for the calls: active = growth percent below 10; inactive = the rest.

As for `COc1ccc(OC)c2c1CCC1(C2)NC(=O)NC1=O` (stereo unspecified), the growth in the assay on NCI-H23 lung is 106%; in the assay on NCI-H226 lung, 102%; with NCI-H322M lung, 107%; in the assay on HOP-62 NSCLC, 95.2%; with NCI-H460 lung, 107%; with HOP-92 NSCLC, 69.3%. Also, the growth with A549/ATCC NSCLC was 98.9%; with 786-0 renal it was 113%; in the assay on COLO 205 colon it was 98.9%.

For `COc1cccc(/C=N\NC(=O)c2ccncc2)c1O`, the growth in the assay on NCI-H23 lung is 58.5%; in the assay with NCI-H226 lung, 61.8%; with NCI-H322M lung, 19%; with HOP-62 NSCLC it was 50.8%; in the assay on NCI-H460 lung, 15.9%; in the assay on HOP-92 NSCLC it was 55.1%. Also, the growth in the assay with A549/ATCC NSCLC is 73.2%; in the assay with 786-0 renal, 35.5%; in the assay on COLO 205 colon, 50.1%.

With `Cc1[nH]ccc2cc3nc4ccccc4c3cc12`, the growth is 39.4% in the assay with NCI-H23 lung; 27.2% with NCI-H226 lung; 19.2% in the assay with NCI-H322M lung; 34.4% in the assay with HOP-62 NSCLC; 8.56% (active) in the assay on NCI-H460 lung; 31.9% in the assay on HOP-92 NSCLC. For the same compound, the growth was 14.6% with A549/ATCC NSCLC, 44.7% with 786-0 renal and -5.37% (active) in the assay on COLO 205 colon.

Regarding `CCN(CC)CCCCCCCNc1c2ccc(Cl)cc2nc2ccc(OC)cc12`, the growth in the assay with NCI-H23 lung is -24.3% (active); in the assay on NCI-H226 lung it was -18.2% (active); with NCI-H322M lung, -35% (active); with HOP-62 NSCLC, -49.2% (active); with NCI-H460 lung it was -67.6% (active); in the assay on HOP-92 NSCLC, -62.1% (active). For the same compound, the results for the growth in the assay with A549/ATCC NSCLC, in the assay with 786-0 renal and in the assay with COLO 205 colon were -37.9% (active), -57.5% (active) and -92.5% (active), respectively.

Turning to `Clc1ccc2nc(CI)c(CI)nc2c1`, the growth was 85.8% in the assay on NCI-H23 lung; 56.4% with NCI-H226 lung; 83.7% in the assay with NCI-H322M lung; 94.3% in the assay on HOP-62 NSCLC; 118% in the assay with NCI-H460 lung; 19.3% in the assay with HOP-92 NSCLC. Besides, the growth in the assay with A549/ATCC NSCLC is 96.1%; with 786-0 renal it was 0.747% (active); in the assay with COLO 205 colon, 0% (active).

For the compound `COc1cc(C2CC(C3C(=O)N(C)C(=O)N(C)C3=O)=NN2C=O)cc(OC)c1OC` (stereo unspecified), the growth is 97.3% with NCI-H23 lung; 95.8% in the assay with NCI-H226 lung; 91.2% in the assay on NCI-H322M lung; 73.5% with HOP-62 NSCLC; 99.9% in the assay on NCI-H460 lung; 105% with HOP-92 NSCLC. For the same compound, the figures for the growth with A549/ATCC NSCLC, in the assay with 786-0 renal and in the assay with COLO 205 colon were 75.1%, 108% and 98.7%, respectively.

Regarding `O=c1sc2ncnc3ncn1c32`, the growth in the assay with NCI-H23 lung was 66.1%; in the assay on NCI-H226 lung, 61.4%; in the assay with NCI-H322M lung, 77.9%; in the assay on HOP-62 NSCLC it was 41.8%; with NCI-H460 lung it was 85.7%; in the assay with HOP-92 NSCLC, 50%. Further, the results for the growth in the assay with A549/ATCC NSCLC, with 786-0 renal and with COLO 205 colon were 104%, 34.6% and 83.5%, respectively.

As to `CCCCCCCCCCCCCCCCCC1=NC(C)(CO)CO1` (stereo unspecified), the growth was 98.2% with NCI-H23 lung; 91.1% in the assay on NCI-H226 lung; 90.4% in the assay on NCI-H322M lung; 95.9% with HOP-62 NSCLC; 103% with NCI-H460 lung; 79.8% with HOP-92 NSCLC. Moreover, the growth was 89.6% with A549/ATCC NSCLC, 92.3% in the assay on 786-0 renal and 101% with COLO 205 colon.

`Clc1ccc(C2=NN(c3ccc(Cl)cc3)C(c3cccc(Nc4ccnc5cc(Cl)ccc45)c3)C2)cc1` (stereo unspecified): the growth is 85.2% in the assay on NCI-H23 lung; 88% in the assay with NCI-H226 lung; 87.7% in the assay with NCI-H322M lung; 69.4% in the assay with HOP-62 NSCLC; 93.1% with NCI-H460 lung; 88% with HOP-92 NSCLC. For the same compound, the growth in the assay on A549/ATCC NSCLC was 70.9%; in the assay on 786-0 renal, 85.3%; with COLO 205 colon, 72.8%.

With `O=C(Nc1nc2ccc(OC(F)(F)F)cc2s1)c1ccc(F)cc1`, the growth is -34.7% (active) in the assay with NCI-H23 lung; 20.6% in the assay with NCI-H226 lung; 30% with NCI-H322M lung; 26.1% in the assay on HOP-62 NSCLC; -13.1% (active) with NCI-H460 lung; -14% (active) in the assay with HOP-92 NSCLC. For the same compound, the growth with A549/ATCC NSCLC is 14.5%; in the assay on 786-0 renal, 16.2%; in the assay with COLO 205 colon, -17.4% (active).

On to `CN1CCN(c2nc3scc(-c4ccccc4)c3c(=O)[nH]2)CC1`, for which the growth is 100% in the assay on NCI-H23 lung; 98.6% in the assay on NCI-H226 lung; 90.3% in the assay with NCI-H322M lung; 103% in the assay with HOP-62 NSCLC; 108% with NCI-H460 lung; 98.5% in the assay with HOP-92 NSCLC. The growth in the assay with A549/ATCC NSCLC is 99%; with 786-0 renal it was 98.3%; with COLO 205 colon, 99%.

Regarding `C/C(=C\CCc1ccoc1)CC/C=C(\C)CCCN1CCSCC1`, the growth with NCI-H23 lung was 64.6%; in the assay on NCI-H226 lung, 80%; in the assay on NCI-H322M lung it was 7.95% (active); in the assay with HOP-62 NSCLC it was 97.5%; with NCI-H460 lung, 10.1%; in the assay on HOP-92 NSCLC it was 73.3%. In addition, the figures for the growth with A549/ATCC NSCLC, in the assay with 786-0 renal and in the assay on COLO 205 colon were 28.4%, 91.6% and 51.1%, respectively.

Turning to `CC(=O)N1N=C(c2ccc3c(c2)OCO3)CC1c1c(C)nn(-c2ccccc2)c1N(C)Cc1ccccc1` (stereo unspecified), the growth is 86.9% in the assay on NCI-H23 lung; 76.3% in the assay with NCI-H226 lung; 89.6% in the assay with NCI-H322M lung; 77.1% in the assay on HOP-62 NSCLC; 79.1% in the assay with NCI-H460 lung; 46.1% in the assay on HOP-92 NSCLC. The growth in the assay on A549/ATCC NSCLC was 50.6%; in the assay with 786-0 renal, 85.5%; in the assay on COLO 205 colon, 79.3%.

As to `C[C@@H]1[C@H]2[C@H](C=C3[C@@H]4CC[C@H]5Cc6nc7c(nc6C[C@]5(C)[C@H]4C[C@@H](O)[C@@]32C)C[C@@H]2CC[C@H]3C4=C[C@@H]5O[C@@]6(CC[C@](C)(CO)O6)[C@@H](C)[C@@]5(O)[C@@]4(C)[C@H](O)C[C@@H]3[C@@]2(C)C7)O[C@]12CCC(C)(C)O2`, the growth in the assay on NCI-H23 lung was 33.6%; in the assay on NCI-H226 lung it was 20.7%; in the assay with NCI-H322M lung it was 27.8%; with HOP-62 NSCLC it was -24.5% (active); with NCI-H460 lung, 0.313% (active); with HOP-92 NSCLC it was -4.69% (active). Further, the values for the growth in the assay with A549/ATCC NSCLC, in the assay with 786-0 renal and with COLO 205 colon were 12.8%, -25.3% (active) and -39.3% (active), respectively.
